Results reported in PubChem BioAssay (NCI).
The panel holds about 83,000 compounds, 20% with a hit somewhere; the sample as a whole holds those more often.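 Single-concentration screen, 48 h exposure, 96-well plates. Endpoint: percent growth. Below 10 = active.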 Values without a mark were called inactive. Calls of active or inactive are those of the source.

What follows are compounds tested on MDA-MB-468 breast (assay: NCI-60 one-dose screen, 48 h (100 = growth as untreated, 0 = no growth, -100 = all killed)). Settings: 10 µM unless noted.

Row | SMILES | growth
1 | CCOC(=O)Oc1c(OC)cc(C(=O)c2ccc(OC)c(O)c2OC)cc1OC | 19.8%
2 | Cc1c2c(c(C)c3c1oc1cc(O)ccc13)C(=O)N(CCN1CCCCC1)C2=O | 100%
3 | CC(C)(C)n1cc(-c2ccnc(NCCCNS(=O)(=O)c3ccc(Cl)cc3)c2)c(-c2cccc(F)c2)n1 | 48.4%
4 | COc1ccc(N)cc1C(=O)Nc1cccc(-c2cc(=O)c3c(OC)c(OC)c(OC)cc3o2)c1 | 55.9%
5 | Nc1cc(Br)c(-c2nn3c(CCC(=O)c4nc5ccccc5[nH]4)nnc3s2)c(Br)c1 | 91.8%
6 | CCN(C)S(=O)(=O)Nc1cccc(Nc2ncnc3cc(NC(=O)CCl)ccc23)c1Cl | 9.82% (active)
7 | CC(C)CCSC1=CC(=O)c2ccccc2C1=O | -84.1% (active)
8 | COc1ccc(NC(=O)c2ccc(Nc3ncnc4c3cnn4-c3cccc(F)c3)cc2)cc1 | 100%
9 | c1ccc(CNc2ncnc3ccc(-c4cnc5[nH]ncc5c4)cc23)cc1 | 50.7%
10 | COC1=CC(=O)C[C@@H](C)[C@]12Oc1c(Cl)c(OC)cc(OC)c1C2=O | 76.8%
11 | O=C(CCC(=O)c1nc2ncccc2[nH]1)NN1C(=O)CSC1c1ccc(Cl)cc1 (stereo not given) | 112%
12 | CCCCCCCCCC1=NC(C)(C)CN1C(C)(C)CO | 70.3%
13 | O=Cc1ncc(-c2ccc(C(F)(F)F)cc2)c(NC2CCCCCC2)n1 | 2.41% [100 µM] (active)
14 | Clc1ccc(C2CC(c3cccc(Nc4ccncc4)c3)=NN2c2cc(Cl)cc(Cl)c2)cc1 (stereo not given) | 84.9%
15 | CC1=N[C@@H]2CN(C(=O)OC(C)(C)C)C[C@@H]2n2c1cc1ccccc1c2=O | 111%
16 | CCCN(CCSSCCNc1nc(N(C)O)nc(N(C)O)n1)c1nc(N(C)O)nc(N(C)O)n1 | 15.8%
17 | CCOC(=O)Nc1ccc(-c2nc(-c3cccc(OC)c3)c(-c3ccnc(Br)c3)[nH]2)cc1 | 25.9%
18 | COc1cc2c(cc1OCCCN1Cc3ccc(OCCCCC(=O)N4CCC(CCN5CCCC5)CC4)cc3C1)N=C(N)C21CCCC1 | 17.4%
19 | C=CCn1c(SCC(=O)Nc2ccc(C(=O)/C=C/c3ccc(Br)cc3)cc2)nnc1-c1c[nH]c2ccccc12 | 85.8%
20 | CC(C)(O)c1cn(CCCCN2C(=O)C(=O)c3ccccc32)nn1 | 95%

Row | SMILES | growth
21 | S=C(Nc1ccccc1)N1CCCCC1 | 90.3%
22 | CCN(CC)CCCC(C)N=C(C1=C(C(=NC(C)CCCN(CC)CC)c2cccc(OC)c2)C(=O)NC1=O)c1cccc(OC)c1 (stereo not given) | -50.4% (active)
23 | O=C(Nc1ncc(Cc2ccccc2)s1)c1ccc2c(c1)OCCO2 | 28.2%
24 | CSc1nc2c(c(=O)[nH]1)C(c1ccc(C)cc1)C=C(C(=O)O)N2 (stereo not given) | 114%
25 | CCNCc1ccccc1 | 98.6%
26 | COC1=C(OC)C(=O)C(SC/C=C(\C)CCCC(C)CCCC(C)CCCC(C)C)=CC1=O (stereo not given) | 42.6%
27 | N#Cc1nc(-c2ccccc2)oc1N1CC[C@@H](CO)C1 | 95.2%
28 | CN1CC(c2ccccc2)C(C(=O)c2ccc(Br)cc2)C12C(=O)Nc1ccccc12 (stereo not given) | 106%
29 | CN(C(=S)S(=O)(=O)C12CC3CC(CC(C3)C1)C2)c1ccccc1 | 61.7%
30 | CCCCOc1nc2ccc(Cl)cc2cc1/C=C/C(=O)/C=C/c1ccc(Cl)cc1 | 79.5%
31 | C=C(C)[C@@H]1CC[C@]2(C(=O)N3CCNCC3)CC[C@]3(C)[C@H](CC[C@@H]4[C@@](C)(CCC(=O)N5CCNCC5)[C@H](C(=C)C)CC[C@]43C)[C@@H]12 | 49.5%
32 | COc1ccc(NC(=O)c2sc3nc(C)c(C(O)c4ccccc4)cc3c2N)cc1 (stereo not given) | 14.1%
33 | COc1ccc(-c2cnc(-c3ccncc3-c3cccc(OC)c3)o2)cc1 | 31.8%
34 | Clc1ccc(-c2c3ccc(=[N+]4CCCCC4)cc-3oc3cc(N4CCCCC4)ccc23)cc1 | -87.4% (active)
35 | O=[N+]([O-])c1cc(S(=O)(=O)Nc2ccccc2)ccc1Cl | -33.4% (active)
36 | ClCC(Cl)[C@@H]1CC2C=CC1C2 (stereo not given in full) | 96%
37 | C=C1CCC2C(C)(CO)C(O)CCC2(C)C1C/C=C1/C(=O)OCC1O/C=C/c1ccccc1 (stereo not given) | 80.5%
38 | COc1ccc(/C=C/C(=O)c2nnn(-c3ccc(Br)cc3)c2C)cc1OC | 46.9%
39 | C[C@@H]1CC[C@@H]2[C@@H]1[C@H](OC(=O)/C=C/c1ccccc1)[C@]1(C3CCCCC3)C[C@@H](NC(=O)CO)[C@@]2(C)O1 | 115%
40 | CC1=CC[C@@H]2CC[C@]3(C)[C@H](CC[C@@H]4[C@@]5(C)CCCNC(C)(C)[C@@H]5CC[C@]43C)[C@H]2[C@@H]1C | -47.2% (active)
